Source: PubChem
Rows were chosen to be rich in hits. Some 4.1% of all compounds tested hit in one or more screens of this group.
Sm TGR block – blocks Schistosoma mansoni thioredoxin glutathione reductase; AID 485364; 3% of 360,000 active; Potency, µM (doses to about 114 µM), without a hit: at the highest dose activity change, negative = inhibition, usual class: inhibitors; Q962Y6; purified TGR, DTNB reduction, TNB absorbance 405 nm; further: nearly all actives have a fitted effect of over 60% in size
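First, TGR (20 nM dispensed) and NADPH were mixed with compound. Second, a 15 min room-temperature incubation followed. Third, further NADPH and then DTNB were added to start the reaction. Finally, TNB absorbance was monitored kinetically.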
AmpC detergent – AmpC beta-lactamase inhibition with detergent present; AmpC hydrolysis of nitrocefin, absorbance 480 nm, 0.01% Triton; Potency, µM (series often up to 114 µM), inactives show at the highest dose activity change, negative = inhibition, most hits filed as inhibitors; 0.041% of 370,000 active; AID 485294;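 further: 0% = no-compound wells and -100% = no-enzyme wells; nearly all actives have a fitted effect of over 25% in size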
Target sequence (P00811 whole entry, looked up): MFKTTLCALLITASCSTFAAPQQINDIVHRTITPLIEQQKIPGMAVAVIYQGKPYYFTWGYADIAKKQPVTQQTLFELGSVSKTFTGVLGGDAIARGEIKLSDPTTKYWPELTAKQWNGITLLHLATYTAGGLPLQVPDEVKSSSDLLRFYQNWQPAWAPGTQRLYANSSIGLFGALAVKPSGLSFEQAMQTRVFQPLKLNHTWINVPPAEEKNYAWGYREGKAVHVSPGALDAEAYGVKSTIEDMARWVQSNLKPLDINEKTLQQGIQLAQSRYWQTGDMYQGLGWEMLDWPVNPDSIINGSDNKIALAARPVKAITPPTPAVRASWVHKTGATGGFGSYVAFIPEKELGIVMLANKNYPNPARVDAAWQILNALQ
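AmpC (5.3 nM in the dispensed reagent) in 20 mM phosphate pH 7.0 with 0.01% (detergent screen) or 0.0001% Triton X-100 was preincubated with compounds for 15 min at room temperature. Nitrocefin was then added from an 800 uM solution, and hydrolysis was followed at 480 nm.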
FMDV inh – blocks foot and mouth disease virus; FMDV antiviral cell-based qHTS; Potency, µM (top dose mostly 57.9 µM), for the others: top-dose activity change, negative = inhibition, usual class: inhibitors; 1.2% of 410,000 active; AID 1159524; calls by dose curve; tested in HEK293T cells; further: read-out not given here; nearly all actives have a fitted effect of over 45% in size
AMA1 RON2 block – disrupts binding of P. falciparum AMA1 to RON2; AlphaScreen AMA1-biotinylated RON2 peptide binding; Potency, µM (series often up to 58.2 µM), without a hit: at the highest dose activity change, negative = inhibition, usual class: inhibitors; 0.2% of 360,000 active;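 further: 0% = vehicle wells and -100% = peptide control; nearly all actives have a fitted effect of over 45% in size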
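AMA1 (3D7) with his tag at 25 nM final met compounds first, then biotinylated RON2 peptide at 25 nM; detection used donor plus acceptor beads, 10 µg/mL apiece, read by AlphaScreen after 30 min at room temperature.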
AmpC no deterg – AmpC beta-lactamase inhibition without detergent | P00811 | AmpC nitrocefin hydrolysis, absorbance 480 nm, 0.0001% Triton | Potency, µM (doses to about 57.1 µM), without a hit: at the top dose activity change, negative = inhibition, actives largely listed as inhibitors | 0.52% of 330,000 active;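 further: plate controls were no compound for no effect and no enzyme for full effect; nearly all actives have a fitted effect of over 20% in size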
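AmpC (5.3 nM in the dispensed reagent) in 20 mM phosphate pH 7.0 with 0.01% (detergent screen) or 0.0001% Triton X-100 was preincubated with compounds for 15 min at room temperature. Nitrocefin was then added from an 800 uM solution, and hydrolysis was followed at 480 nm.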
An asterisk follows results filed as active; [ ] = remark or other dose. Unless noted, the call rests on the fitted dose curve; in most records, active means well fitted curve in the direction sought with a large enough effect; inconclusive means small, poorly fitted or top-dose-only effect, or another doubt; inactive means no such curve, though single readings can be large; an effect the other way counts as inactive or inconclusive. Unless noted, on the % scale 0 is the no-effect control and ±100 the full control effect; potency means the concentration at half of the fitted maximal effect.

What do the screens show for `COc1ccc(NC(=O)CSc2oc(-c3ccco3)nc2S(=O)(=O)c2ccc(C)cc2)c(OC)c1`?
Sm TGR block: inconclusive; AmpC detergent: 6%; FMDV inh: 0%

What do the screens show for `CCCOc1ccc(N2C(=O)CC(N3CCN(c4ccc([N+](=O)[O-])cc4)CC3)C2=O)cc1` (centres undefined)?
Sm TGR block: -31%; AmpC detergent: -17%; FMDV inh: 9%; AMA1 RON2 block: -3%; AmpC no deterg: 48%

What do the screens show for `CCCCC1OC23CCCCC2C(C#N)(C(=N)O3)C1(C#N)C#N` (centres undefined)?
Sm TGR block: 0%; AmpC detergent: inconclusive; FMDV inh: 25µM*; AMA1 RON2 block: 22%; AmpC no deterg: -33%

Results for Cc1cccc(NC(=O)c2ccc(F)c(S(=O)(=O)NCc3ccco3)c2)c1 ?
Sm TGR block: 28µM*; AmpC detergent: -3%; FMDV inh: -3%; AMA1 RON2 block: 6%; AmpC no deterg: -16%

Results for COc1ccc(CCNC(=O)c2ccc(Cl)c(S(=O)(=O)N3CCCCCC3)c2)cc1 ?
Sm TGR block: 5%; AmpC detergent: 7%; FMDV inh: 14µM*; AMA1 RON2 block: 26%; AmpC no deterg: -11%

What do the screens show for `N#Cc1ccc(C=NN2CCCCCC2)cc1`?
FMDV inh: 16%; AMA1 RON2 block: 28µM*

Results for COc1ccc(NC(=O)CCNS(=O)(=O)c2ccc(Cl)c([N+](=O)[O-])c2)cc1S(N)(=O)=O ?
Sm TGR block: 35µM*; AmpC detergent: -13%; FMDV inh: 3%; AMA1 RON2 block: 14%; AmpC no deterg: -20%

What do the screens show for `Cc1cc(C)c2c(=O)n(CC(=O)NCCCN3CCOCC3)sc2n1`?
Sm TGR block: inconclusive; AmpC detergent: 45µM*; FMDV inh: -14%; AMA1 RON2 block: 18%; AmpC no deterg: 14µM*

What do the screens show for `CC1CCc2c(sc3nc(C(C)(C)C)nc(N4CCN(C(=O)CCl)CC4)c23)C1` (centres undefined)?
Sm TGR block: 3%; AmpC detergent: inconclusive; FMDV inh: 20µM*; AMA1 RON2 block: -3%; AmpC no deterg: 64%

Results for O=C(/C=C/c1ccc(OC(F)F)cc1)OCC(=O)N1CCN(C(=O)c2ccco2)CC1 ?
Sm TGR block: -6%; AmpC detergent: -11%; FMDV inh: inconclusive; AMA1 RON2 block: 14%; AmpC no deterg: 54%

Results for Cc1ccc(S(=O)(=O)N2CCCCC2C(=O)NCc2ccco2)cc1 (centres undefined) ?
Sm TGR block: 20µM*; AmpC detergent: -8%; FMDV inh: -5%; AMA1 RON2 block: 15%; AmpC no deterg: -22%

What do the screens show for `COc1ccc(C)cc1NS(=O)(=O)c1cc(Br)cc2c1N(C(C)=O)C(C)C2` (centres undefined)?
Sm TGR block: 8%; AmpC detergent: inconclusive; FMDV inh: 36%

What do the screens show for `CCOCCCN(Cc1ccco1)C(=O)c1cc2c(=O)[nH]c3ccc(C)cc3c2s1`?
Sm TGR block: 40µM*; AmpC detergent: -7%; FMDV inh: -15%; AMA1 RON2 block: -2%; AmpC no deterg: 102%

How did Cc1ccccc1NC(=O)Cc1nc(COC(=O)c2ccc(NC(N)=O)cc2)cs1 do in these assays?
FMDV inh: -4%; AMA1 RON2 block: 24%; AmpC no deterg: -31%

Results for O=C(CN1c2ccccc2Sc2ccccc21)NNC(=S)Nc1ccc(Cl)cc1Cl ?
Sm TGR block: 10%; AmpC detergent: -8%; FMDV inh: 17%; AMA1 RON2 block: 20%; AmpC no deterg: 16µM*

Results for Cc1ccc2nc(COc3cccc(NC(=O)COc4ccc(F)cc4)c3)cc(=O)n2c1 ?
Sm TGR block: 60%; AmpC detergent: -8%; FMDV inh: -11%

How did Clc1nssc1=Nc1ccc(Br)cc1 do in these assays?
Sm TGR block: -18%; AmpC detergent: -5%; FMDV inh: inconclusive; AMA1 RON2 block: -25%; AmpC no deterg: -31%

Results for CCCCn1cnc2c(c(-c3ccccc3)c(-c3ccccc3)n2Cc2ccco2)c1=N ?
Sm TGR block: -27%; AmpC detergent: -1%; FMDV inh: -23%; AMA1 RON2 block: 6%; AmpC no deterg: 88%

Results for COc1cccc(CNc2ncnc3sc(C(=O)N4CCOCC4)c(C)c23)c1OC ?
FMDV inh: -14%

What do the screens show for `NC(=O)c1ccsc1NC(=O)c1ccc(S(=O)(=O)N2CCCc3ccccc32)cc1`?
Sm TGR block: -8%; AmpC detergent: inconclusive; FMDV inh: 35µM*; AMA1 RON2 block: -10%; AmpC no deterg: -40%

How did O=C(NCC1Cc2cccc(-c3ccccn3)c2O1)c1cnn2cccnc12 (centres undefined) do in these assays?
FMDV inh: 3%

How did Cc1cccc(Cn2cc(S(=O)(=O)c3ccccc3)c(=O)c3cc(F)c(N4CCOCC4)cc32)c1 do in these assays?
Sm TGR block: -1%; AmpC detergent: 5%; FMDV inh: -29%

What do the screens show for `Cn1nnnc1Sc1ncnc2scc(-c3ccc(C(F)(F)F)cc3)c12`?
Sm TGR block: -31%; AmpC detergent: -1%; FMDV inh: 11µM*; AmpC no deterg: 6%

Results for CCC(CC)C(=O)Nc1ccc(OCc2cc(=O)n3c4c(sc3n2)CCCC4)cc1 ?
Sm TGR block: -14%; AmpC detergent: 2%; FMDV inh: -17%

How did COCCOC(=O)c1cc(C(=O)c2cc(Cl)ccc2O)coc1=N do in these assays?
Sm TGR block: 5%; AmpC detergent: 4%; FMDV inh: -16%; AMA1 RON2 block: 6%; AmpC no deterg: -24%

What do the screens show for `CCC(=O)c1ccc(OC(=O)c2cnccn2)cc1`?
Sm TGR block: inconclusive; AmpC detergent: -15%; FMDV inh: 12%; AMA1 RON2 block: 0%; AmpC no deterg: -18%[11.4 µM]

Results for Cc1c(C(=O)NCc2ccco2)cnn1-c1ncc2c(n1)-c1ccccc1CC2 ?
FMDV inh: 48%

How did CC1(C)CC(=O)C=C(OC(=O)c2ccc(Cl)cc2)C1 do in these assays?
Sm TGR block: 14µM*; AmpC detergent: -5%; FMDV inh: -3%; AMA1 RON2 block: 11%; AmpC no deterg: 4%

How did Cc1ccc(NC(=O)CN2C(=O)N/C(=C/c3ccc(C)o3)C2=O)cc1 do in these assays?
Sm TGR block: 35µM*; AmpC detergent: -9%; FMDV inh: 13%; AMA1 RON2 block: -1%; AmpC no deterg: 84%

How did CCOC(=O)C1CCN(C(=O)CSc2n[nH]c(-c3ccccc3Cl)n2)CC1 do in these assays?
Sm TGR block: 1%; AmpC detergent: 20%; FMDV inh: -10%

How did Cc1cc(C)c(CN2CCC3(CCC(CNC(=O)c4ccn(C)n4)O3)CC2)cc1C (centres undefined) do in these assays?
FMDV inh: -13%
